# Assay results: the supplement of paper PMC12297408
# Unmarked numbers belong to inactive results.
# System: Plasmodium falciparum NF54/iGP1_RE9H ulg8 stage V gametocytes
# Assay: gametocyte viability (luciferase signal relative to DMSO control) (% of DMSO control); higher = less gametocytocidal activity, active = 50 or less
# Settings: exposure time: 72 h
# Outline: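 Viability was calculated relative to the mean of DMSO vehicle wells on each plate. Day-12 stage V gametocytes of line NF54/iGP1_RE9Hulg8 (~2.5% gametocytemia, 3% hematocrit, 0.5% Albumax II medium) were exposed in 96-well plates to compounds at final 10 µM or 1 µM, one well each, for 72 h at 37 °C. Luminescence was then read on an IVIS Lumina II after D-luciferin addition.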
Compound,gametocyte viability (concentration: 1 µM),gametocyte viability (concentration: 10 µM)
O=c1[nH]c2ccc(Cl)cc2c(N[C@@H]2CN3CCC2CC3)c1-c1nc2ccccc2[nH]1,112,120
CCN1CCN(C(=O)Cc2ccc(Nc3ncc(F)c(Nc4ccc(C(=O)Nc5ccccc5Cl)cc4)n3)cc2)CC1 [Aurora A Inhibitor I],110,82.7
N#CC(C#N)=Cc1ccc([N+](=O)[O-])c(O)c1,107,102
CC1=C(O)C(=O)[C@@H]2O[C@@H]2C1=O [Terreic acid],98.4,64.8
Cc1ccccc1-n1c(Cn2cnc3c(N)ncnc32)nc2cccc(C)c2c1=O,101,96.9
CC(C)(C)c1cc(C=C(C#N)C#N)cc(C(C)(C)C)c1O,101,110
N#CC(C#N)=Cc1cc(O)c(O)c([N+](=O)[O-])c1,103,101
Cn1cc(C2=C(c3cn(C4CCN(Cc5ccccn5)CC4)c4ccccc34)C(=O)NC2=O)c2ccccc21,100,109
N#CC(C#N)=Cc1cc(O)c(O)c(O)c1,104,97.9
N#C/C(=C\c1ccc(O)c(O)c1)C(N)=S,101,101
CC(=O)c1c(O)c(C)c(O)c(Cc2c(O)c3c(c(C(=O)/C=C/c4ccccc4)c2O)OC(C)(C)C=C3)c1O [Rottlerin],100,96.9
COC[C@H]1OC(=O)c2coc3c2[C@@]1(C)C1=C(C3=O)[C@@H]2CCC(=O)[C@@]2(C)C[C@H]1OC(C)=O [Wortmannin],91.8,89.3
"OC[C@H]1O[C@@H](n2cnc3cc(Cl)c(Cl)cc32)[C@H](O)[C@@H]1O [5,6-dichloro-1-β-D-ribofuranosylbenzimidazole]",112,119
CN[C@@H]1C[C@H]2O[C@@](C)([C@@H]1OC)n1c3ccccc3c3c4c(c5c6ccccc6n2c5c31)C(=O)NC4 [Staurosporine],110,27.1 (active)
Cc1ccccc1-n1c(Cn2ncc3c(N)ncnc32)nc2cccc(C)c2c1=O,94.7,104
C/C(O)=C(\C#N)C(=O)Nc1cc(Br)ccc1Br,110,101
N#CC(C#N)=Cc1ccc(O)c(O)c1,99,104
